Results on 40 molecules are retold here after ChEMBL document CHEMBL3433997, “St. Jude Leishmania screening dataset” (2016).

Solute carrier family 2, facilitated glucose transporter member 1 (Homo sapiens), sequence (P11166 whole entry): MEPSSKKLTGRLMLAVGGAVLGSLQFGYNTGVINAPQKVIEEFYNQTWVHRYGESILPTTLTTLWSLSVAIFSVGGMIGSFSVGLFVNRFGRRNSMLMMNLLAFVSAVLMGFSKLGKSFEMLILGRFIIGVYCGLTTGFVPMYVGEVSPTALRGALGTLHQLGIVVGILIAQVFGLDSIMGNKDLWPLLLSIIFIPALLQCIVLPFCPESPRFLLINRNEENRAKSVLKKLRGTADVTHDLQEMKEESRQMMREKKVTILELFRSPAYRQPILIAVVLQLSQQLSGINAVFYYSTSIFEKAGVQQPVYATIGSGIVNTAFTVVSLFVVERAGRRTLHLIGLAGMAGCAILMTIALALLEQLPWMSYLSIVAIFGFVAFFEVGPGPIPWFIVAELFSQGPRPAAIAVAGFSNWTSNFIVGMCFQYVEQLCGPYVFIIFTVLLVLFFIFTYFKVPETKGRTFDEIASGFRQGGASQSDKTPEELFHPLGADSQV

The test has as its target Solute carrier family 2, facilitated glucose transporter member 1 (Homo sapiens) (UniProt P11166). Kind of test: ST_JUDE_LEISH: Cytotoxicity at 2uM final concentration against transgenic Leishmania Mexicana promastigotes LmGLUT1 that are glucose transport deficient and complemented with the human glucose transporter GLUT1. Activity is measured by DNA content using SYBR green in vitro. Format: functional.
As for `Cc1cccn2c(=O)c3cc(C(=O)NC(C)c4ccccc4)c(=N)n(CCc4ccccc4)c3nc12` (stereo not given), the inhibition (usually the relative decrease from the control value, in per cent) came out at 12.2%.

As for `CN1CCN(CCCSc2ccc3c(c2)ncn3-c2cc(OCc3ccccc3C(F)(F)F)c(C(N)=O)s2)CC1`, the inhibition is 8.47%. Regarding `COc1ccc(-c2cccc(NC(=O)c3ccc(Cl)cc3)c2)cc1CNC(C)C`, the inhibition amounted to 3.8%. To `CNCCNCc1ccc(-c2ccc(-c3nc4cc(F)ccc4[nH]3)s2)cc1` belongs 9.52%; to `COc1ccc(-c2cnc3ccc(N4CCCC4)nn23)cc1OC`, 0.89%. Regarding `O=C(Nc1ccc(Oc2ccccc2)cc1)N(CCN1CCCC1)Cc1ccc(-c2ccc(CN3CCNCC3)cc2)cc1`, the inhibition stood at 0.02%.

`CC(C)NCc1ccc(-c2ccc(NC(=O)c3ccc(Cl)cc3)cc2)cc1`: the inhibition came to 19.7%.

With `Cc1cc2nc(-c3ccc(C(=O)NCc4cccc(C(F)(F)F)c4)cc3)[nH]c2cc1C`, the inhibition was -0.3%. Turning to `O=C(NCCc1cccc(Cl)c1Cl)c1cnc(N2CCN(c3ccncc3)CC2)c(Cl)c1`, the inhibition is 77.2%. Turning to `Clc1cc(Br)ccc1-c1ccc(CNCC2CCNCC2)o1`, the inhibition stood at 0.75%. Consider `Oc1c(Cl)cc(-c2ccccc2)cc1CNC1CCCCC1`, for which the inhibition worked out at 2.63%.

In the case of `COc1ccc(/N=[N+](\[O-])c2ccccc2/[N+]([O-])=N/c2ccc(OC)cc2)cc1`, the inhibition turned out to be 1.29%. To `CC(C)(C)c1ccc(NC(=O)c2ccc(CN3CCCN(CC4CCCCC4)CC3)cc2)cc1` belongs 3.27%; to `COc1cccc(-c2csc(C(=O)NCC3CCN(Cc4ccc(C(C)C)cc4)C3)c2)c1` (stereo not given), -0.64%. As for `Nc1ccc(-c2cnc3[nH]cc(-c4ccc(C(=O)O)cc4)c3c2)cn1`, the inhibition is -0.33%. Under `CCC(NC(=O)c1ccccc1NC(=O)c1ccc(C)cc1)C(=O)OC` (stereo not given) stands -0.5%; under `Cc1cnc(N2CCN(CC3CCN(C)CC3)CC2)nc1Oc1ccc(-n2ccnc2)cc1`, 4.68%. Under `CC(C)(C)c1ccc(CN2CCC(CNC(=O)c3cc(-c4ccccc4C(F)(F)F)cs3)C2)cc1` (stereo not given) stands 1.63%.

On to `CCN1C(=O)N(CCC(C)C)C2(CCN(Cc3ccc(OC)cc3O)CC2)C1=O`, for which the inhibition is 5.4%.

On to `Cc1ccccc1C1CCN(C2CCC(NC(=O)C3=Cc4ccccc4OC3)CC2)CC1` (stereo not given), for which the inhibition was 5.24%.

Take `CC1(C)N=C(N)N=C(N)N1OCc1cc(Cl)c(CON2C(N)=NC(N)=NC2(C)C)cc1Cl`: the inhibition is 0.92%. Under `Cc1nc(-c2ccncc2)sc1C(=O)Nc1ccc(Cl)cc1C(=O)Nc1ccc(Cl)cc1` stands 3.13%; under `CCN(CC)CCN(Cc1ccc(-c2ccc(Cl)cc2)cc1)C(=O)Cn1c(CCc2cccc(F)c2F)nc(=O)c2ccccc21`, -2.54%; under `COc1ccc2nccc([C@@H](O)CN3CCC(NC(=O)Cc4cccc5c(Br)cccc45)CC3)c2c1`, 14.1%.

`Cc1cc(N(C)CCCN(C)C)nc(Nc2ccc(Br)cc2)n1`: the inhibition was found to be 0.19%. Regarding `O=C(Nc1ccc2c(c1)CCN2C1CCN(Cc2ccc(C(F)(F)F)cc2F)C1)c1ccco1` (stereo not given), the inhibition came out at 1.38%. To `c1cc2[nH]c(CCCc3nc4cc(C5=N[C@H]6CCCC[C@H]6N5)ccc4[nH]3)nc2cc1C1=N[C@@H]2CCCC[C@@H]2N1` belongs 0.97%; to `CN(C)CC(=O)Nc1ccc(Nc2nccc(NCC(O)c3ccccc3)n2)cc1` (stereo not given), 1.63%; to `C=CCOc1ccc2ccccc2c1CNCCCCCCNCc1c(OCC=C)ccc2ccccc12`, 4.33%. Take `FC(F)(F)c1cccc(CNC2CCN(CC3CCCCC3)CC2)c1`: the inhibition is 5.19%. As for `COc1cccc(CCNCCCCCCNCCc2ccc(Cl)cc2)c1`, the inhibition was 2.26%. To `O=C(NCCCN1CCC(N2CCCCC2)CC1)C1=Cc2cc(Br)ccc2OC1` belongs 1.4%. Under `CC(C)(C)c1ccc(CNCCOc2ccc(Nc3nnc(-c4ccc(-c5ncc[nH]5)cc4)o3)c3ccccc23)cc1` stands 2.98%; under `CCOc1c(Br)cc(Br)cc1CNCCCCNc1nc2ccccc2[nH]1`, 3.08%; under `FC(F)(F)c1cccc(N=C(S)NN=Cc2ccccn2)c1`, -0.57%.

Consider `Cc1cc(CN2CCC(C(=O)Nc3ccc(-c4nc5ccccc5[nH]4)cc3)CC2)oc1C`, for which the inhibition amounted to 13.2%. Under `O=C(/C=C/c1ccc(Cl)c(Cl)c1)NCCCCCN1CCC(NC(=O)Nc2ccc(Cl)cc2F)CC1` stands 2.9%; under `Cc1cccc(CNc2nc(C)cc(N[C@@H](CC(C)C)C(=O)NCc3cccc(F)c3)n2)c1`, 4.53%. `N=C(N)NN=Cc1ccccc1OCc1ccccc1Cl`: the inhibition is -0.49%. To `c1ccc2c(c1)CN(Cc1cc3ccccc3[nH]1)CC1(CCN(Cc3c[nH]c4cnccc34)CC1)O2` belongs 1.1%.
